Data published in ChEMBL document CHEMBL4513216, “Probing the Open Global Health Chemical Diversity Library for Multistage-Active Starting Points for Next-Generation Antimalarials” (ACS Infect Dis, 2020).
Hit rate of the full screen: of about 68,000 compounds, about 2,700 (4%) showed an effect of 50% or more. The full list was thinned out, with strong results kept by preference.

These compounds were tested on Plasmodium berghei (assay: Screen against P. berghei liver stage (PbLuc), transformed with Luciferase, at 2uM). Settings: tested at 2 uM.
Type: functional, HepG2

Question: With `CC(C)N1CCC(C(=O)N2CCC(C(O)c3nccn3C)CC2)CC1` (configuration not stated) as the compound, how does the INHIBITION read?
Answer: 6.4%

Question: With `CC(C)c1nc(CN(C)C2CCN(Cc3nnc(C4CC4)o3)C2)no1` (configuration not stated) as the compound, how does the INHIBITION read?
Answer: 37.9%

Question: `Cc1noc(C)c1CN1C(=O)[C@@H]2CC[C@H]1CN(Cc1cccnc1N)C2` was tested. Which INHIBITION did it give?
Answer: 31.38%

Question: With `CCC1=NOC(CNCc2cnc(-c3ccccc3C)s2)C1` (configuration not stated) as the compound, how does the INHIBITION read?
Answer: -31.79%

Question: Which INHIBITION does the source give for `CC(Cn1cccn1)NC(=O)Nc1ccc(N(C)C)nc1` (configuration not stated) here?
Answer: 5.96%

Question: `CCOc1cccc2c1OCC(C(=O)NS(=O)(=O)c1cncc(Br)c1)=C2` was tested. Which INHIBITION did it give?
Answer: 51.94%

Question: How did the INHIBITION turn out when `O=C(CCS(=O)(=O)C1CCCC1)NCc1ccccc1Cn1cncn1` was run?
Answer: 31.57%

Question: How did the INHIBITION turn out when `N[C@@H]1CCC[C@@H](Oc2ccc(F)cc2Oc2ccccc2)[C@@H]1O` was run?
Answer: 61.99%

Question: Which INHIBITION does the source give for `CCCc1cc(=O)[nH]c(-c2ccccc2CN(C)CCC(C)C)n1` here?
Answer: -4.05%

Question: `CC(C)CN1CCC2(CC1)C(=O)Nc1ccc(C(=O)N(C)C)cc12` was tested. Which INHIBITION did it give?
Answer: 11.28%

Question: With `O=C(NC1CC1)C1CCN(c2nc3nc[nH]c(=O)c3s2)CC1` as the compound, how does the INHIBITION read?
Answer: 20.16%

Question: `CCn1c(CN2CCCC(O)(c3ccc(F)cc3)CC2)cnc1SC` (configuration not stated) was tested. Which INHIBITION did it give?
Answer: 49.87%

Question: `CCO[C@H]1CCN(S(=O)(=O)c2cn(C)cn2)[C@H]1Cc1ccccc1` was tested. Which INHIBITION did it give?
Answer: -40.45%

Question: With `CN1CCC2(CCN(c3ncc(F)cn3)CC2)C1=O` as the compound, how does the INHIBITION read?
Answer: 34.19%

Question: `Cc1cc(C(F)(F)F)nc(CCNC(C)Cn2ccnc2)n1` (configuration not stated) was tested. Which INHIBITION did it give?
Answer: -15.14%

Question: How did the INHIBITION turn out when `CCn1nc(C)c2ncnc(N(C)C)c21` was run?
Answer: -47.86%

Question: `O=C(Nc1ccccc1)N1CCc2nc(C(=O)N3CCCC3)sc2CC1` was tested. Which INHIBITION did it give?
Answer: -18.86%

Question: Which INHIBITION does the source give for `COc1cccc(C2c3c(n[nH]c3C)N=C3COC(=O)C32)c1OC` (configuration not stated) here?
Answer: -35.07%

Question: With `CCCc1noc(CCC(=O)Nc2cc(C(F)(F)F)c[nH]c2=O)n1` as the compound, how does the INHIBITION read?
Answer: 43.44%

Question: How did the INHIBITION turn out when `CCN(C)C(=O)c1ccc2c(c1)C(c1nc[nH]n1)CN2S(C)(=O)=O` (configuration not stated) was run?
Answer: 53.55%

Question: With `CCOCC(=O)N1C[C@@H]2CC[C@H]1CN(C(=O)c1ccncc1)C2` as the compound, how does the INHIBITION read?
Answer: -3.87%

Question: For `C=C(C)COc1cccc(C(=O)N(CC)Cc2nccn2C)c1`, which INHIBITION is on record?
Answer: 52.98%

Question: Which INHIBITION does the source give for `CN(C)CCN1CCO[C@@H]2CN(C(=O)Cc3ccsc3)CC[C@@H]2C1` here?
Answer: -19.51%

Question: For `CC(c1ccco1)N(C(=O)c1cc2c([nH]c1=O)CCCC2=O)C1CC1` (configuration not stated), which INHIBITION is on record?
Answer: -8.3%

Question: How did the INHIBITION turn out when `Cc1nc[nH]c1CN(Cc1ccccc1)C1CC(C)(C)NC(C)(C)C1` was run?
Answer: 50.68%

Question: Which INHIBITION does the source give for `Cc1cccc(CN2C[C@@H]3OCCN(c4ccnc(N(C)C)n4)[C@@H]3C2)c1` here?
Answer: 53.55%

Question: How did the INHIBITION turn out when `CC(C)c1sc(Cl)nc1C(=O)N1CCN(c2ccccn2)CC1` was run?
Answer: 20.42%

Question: With `CCOCC(O)CN1CCN(C(=O)c2ccc(OC)cc2)CC1` (configuration not stated) as the compound, how does the INHIBITION read?
Answer: 2.8%

Question: `CCc1nn(C)c2[nH]nc(NC(=O)c3cccnc3NC(C)C)c12` was tested. Which INHIBITION did it give?
Answer: 54.87%

Question: With `COCCN1CCCC(CCCc2ccccn2)(C(N)=O)C1` (configuration not stated) as the compound, how does the INHIBITION read?
Answer: 55.74%

Question: Which INHIBITION does the source give for `Cc1cc(Cc2ccccc2)cc(C2CCCNC2)n1` (configuration not stated) here?
Answer: -24.98%

Question: For `CC(Cn1cncn1)NC(=O)NCC(C)(C)Cc1ccccc1` (configuration not stated), which INHIBITION is on record?
Answer: 46.98%

Question: For `CC(C)c1nnc(CN(C)Cc2ccccc2-c2ccccc2)o1`, which INHIBITION is on record?
Answer: 20.63%

Question: With `Cc1cccc(=O)n1CCC(=O)N1CC[C@](C)(O)[C@H](C)C1` as the compound, how does the INHIBITION read?
Answer: -4.52%

Question: Which INHIBITION does the source give for `Cc1n[nH]c(C)c1CNC(=O)N(Cc1ccccc1)CC(C)(C)O` here?
Answer: -16.94%

Question: For `Cc1ccc(CN2C[C@H]3C[C@H](C(=O)NCC4CC4)N(C)[C@H]3C2)o1`, which INHIBITION is on record?
Answer: -13.53%

Question: For `Cn1cc(N2CC3(COCCN(Cc4ccsc4)C3)OCC2=O)cn1` (configuration not stated), which INHIBITION is on record?
Answer: -17.88%

Question: For `CC(C)(C)Oc1ccccc1CNC(=O)C1CCCOC1` (configuration not stated), which INHIBITION is on record?
Answer: 52.98%

Question: How did the INHIBITION turn out when `CN(Cc1ccccn1)C(C(=O)O)c1ccc2c(c1)OCO2` (configuration not stated) was run?
Answer: 13.86%

Question: `FC(F)(F)CCc1ncnn1-c1ccc2c(c1)OCO2` was tested. Which INHIBITION did it give?
Answer: 11.9%

Question: For `O=C(c1ccccc1F)N1CCN(c2ccc(-n3cccc3)nn2)CC1`, which INHIBITION is on record?
Answer: -17.9%

Question: How did the INHIBITION turn out when `Cc1ocnc1C(=O)N1CCC2(CC1)c1nc[nH]c1CCN2CC(C)C` was run?
Answer: 52.83%

Question: With `Cc1ccc(N(CC(=O)c2ccc(Br)cc2)C2=NCCCCC2)cc1` as the compound, how does the INHIBITION read?
Answer: -13.56%

Question: With `O=c1cc(N2CCCC2)cnn1CC(F)F` as the compound, how does the INHIBITION read?
Answer: 18.81%

Question: Which INHIBITION does the source give for `Cc1n[nH]cc1CNC1CCN(c2ccc(F)cc2)CC1` here?
Answer: -13.72%

Question: For `CCS(=O)(=O)N1CCc2c(cccc2NCc2nc(C)c(C)o2)C1`, which INHIBITION is on record?
Answer: -23.97%

Question: Which INHIBITION does the source give for `CC(C)(C)OC(=O)NCC1CCCCN1Cc1ccncc1` (configuration not stated) here?
Answer: 54.29%

Question: `Cc1nccc(C(=O)NC(CN2CCCC2=O)c2ccccc2)n1` (configuration not stated) was tested. Which INHIBITION did it give?
Answer: -45.82%

Question: With `O=C(CN1CCCC1)N1CCCC(c2cc(=O)n3c(n2)CCCCC3)C1` (configuration not stated) as the compound, how does the INHIBITION read?
Answer: 18.22%

Question: With `Cc1cnc2c(S(=O)(=O)NCC3CCS(=O)(=O)C3)cccc2c1` (configuration not stated) as the compound, how does the INHIBITION read?
Answer: -84.03%

Question: `CN1CCS(=O)(=O)[C@@H]2CCN(C(=O)c3ccccc3)CC[C@@H]21` was tested. Which INHIBITION did it give?
Answer: 71.83%

Question: With `CC(c1ccc(-c2cnc(N)nc2)cc1)N1CCOCC1` (configuration not stated) as the compound, how does the INHIBITION read?
Answer: 41.78%

Question: Which INHIBITION does the source give for `CNC(=O)c1nc(COc2c(C)occc2=O)no1` here?
Answer: 20.19%

Question: `O=S(=O)(CCNC1CCc2ncnn2C1)c1ccccc1` (configuration not stated) was tested. Which INHIBITION did it give?
Answer: 11.18%

Question: `Cn1ccc(CN2CCC(NC(=O)C3CCCCC3)CC2)cc1=O` was tested. Which INHIBITION did it give?
Answer: -24.26%

Question: For `Cc1nc(CN2CCCn3c(nc(Cn4cncn4)cc3=O)C2)cs1`, which INHIBITION is on record?
Answer: 37.6%

Question: For `CC(C)c1n[nH]c(C(=O)Nc2cc[nH]n2)c1Br`, which INHIBITION is on record?
Answer: 11.18%

Question: With `N#CC1(NC(=O)COC(=O)Cc2cc(Cl)c3c(c2)OCCO3)CCCC1` as the compound, how does the INHIBITION read?
Answer: 17.14%

Question: Which INHIBITION does the source give for `CN(CCC#N)C(=O)CSc1cc(F)ccc1F` here?
Answer: 6.82%

Question: For `Cc1ncoc1C(=O)N1C[C@H]2CCC[C@@]2(COCc2cccnc2)C1`, which INHIBITION is on record?
Answer: 30.77%

Question: `Cc1cc(-c2cnc(C(C)C)nc2CN(C)C(=O)c2ccccn2)on1` was tested. Which INHIBITION did it give?
Answer: 56.57%

Question: With `CCc1nc(CN2CCCN(Cc3noc(C4CC4)n3)CC2)cs1` as the compound, how does the INHIBITION read?
Answer: -17.17%

Question: `COC(=O)c1ccc(CNCc2cn(C)nc2C)cc1` was tested. Which INHIBITION did it give?
Answer: 14.26%

Question: How did the INHIBITION turn out when `CN(C)C[C@@H]1CCC[C@@H]2CN(c3nccc(C(F)(F)F)n3)C[C@@H]21` was run?
Answer: 16.87%

Question: With `Cc1cncc(C(=O)N2CCO[C@H]3[C@H](Oc4ccccn4)CC[C@@H]32)c1` as the compound, how does the INHIBITION read?
Answer: 28.88%

Question: `CCCN1CCC(Cc2noc(-c3cc4cccnc4nc3C)n2)CC1` was tested. Which INHIBITION did it give?
Answer: 38.91%

Question: `c1cnc2[nH]c(C3CCNCC3)c(CN3CCOCC3)c2c1` was tested. Which INHIBITION did it give?
Answer: 26.98%
